From PubChem BioAssay AID1159580 (chemical genetic matrix, 2015)
Screen size: about 5,500 compounds; about 2,000 (36%) were called active. About 18% were inconclusive and are not listed. Rule as the data show it: active = normalized growth mostly below about 0.91 (no sharp cut-off); inconclusive = no clear call, values can overlap the other calls; inactive = mostly above about 0.92. The list shows a part of the results.

Experiment: chemical genetic growth profiling, strain panel (AID 1159580);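 also: tested at 20 µM; growth read once vehicle control cultures reached saturation at 30 °C; 1 = growth at the plate median or of vehicle wells; lower values mean less growth of the strain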
Details: S. cerevisiae deletion strains, growth OD

Measured: normalized growth

CO/N=C(\C(=O)NC1C(=O)N2C(C(=O)OC(C)OC(C)=O)=C(COC(N)=O)CSC12)c1ccco1 (stereo not given)
inactive: locus YAL021C, strain ccr4, active compounds read low 0.994 | locus YAL026C, strain drs2, active compounds read low 0.996 | locus YAL030W, strain snc1, active compounds read low 0.998 | locus YBL061C, strain skt5, active compounds read low 0.992 | locus YBR009C, strain hhf1, active compounds read low 0.994 | locus YBR023C, strain chs3, active compounds read low 0.988 | locus YBR171W, strain sec66, active compounds read low 0.983 | locus YBR231C, strain swc5, active compounds read low 1 | locus YBR279W, strain paf1, active compounds read low 0.991 | locus YCL011C, strain gbp2, active compounds read low 0.997 | locus YCL016C, strain dcc1, active compounds read low 0.985 | locus YCL061C, strain MRC1, active compounds read low 0.99 | locus YCL069W, strain vba3, active compounds read low 0.989 | locus YCR088W, strain abp1, active compounds read low 0.994 | locus YDL005C, strain med2, active compounds read low 0.985 | locus YDL040C, strain nat1, active compounds read low 0.995 | locus YDR001C, strain nth1, active compounds read low 1 | locus YDR069C, strain doa4, active compounds read low 0.994 | locus YDR137W, strain rgp1, active compounds read low 0.996 | locus YDR159W, strain sac3, active compounds read low 0.996 | locus YDR195W, strain ref2 0.985 | locus YDR297W, strain sur2, active compounds read low 1 | locus YDR334W, strain swr1, active compounds read low 1 | locus YDR335W, strain msn5, active compounds read low 0.996 | locus YDR392W, strain spt3, active compounds read low 0.993 | locus YEL003W, strain gim4, active compounds read low 0.998 | locus YEL037C, strain rad23, active compounds read low 0.997 | locus YEL061C, strain CIN8 (second series), active compounds read low 0.999 | locus YER015W, strain faa2, active compounds read low 1 | locus YER016W, strain bim1, active compounds read low 0.99 | locus YER111C, strain swi4, active compounds read low 0.986 | locus YER155C, strain BEM2 (second series), active compounds read low 0.991 | locus YFR010W, strain ubp6, active compounds read low 0.998 | locus YGL167C, strain pmr1, active compounds read low 0.989 | locus YGL173C, strain kem1, active compounds read low 0.985 | locus YGL227W, strain vid30, active compounds read low 0.981 | locus YGL240W, strain doc1, active compounds read low 1.01 | locus YGL253W, strain hxk2, active compounds read low 1 | locus YHR013C, strain ard1, active compounds read low 0.998 | locus YHR027C, strain rpn1, active compounds read low 0.994 | locus YHR030C, strain SLT2, active compounds read low 1.03 | locus YHR079C, strain IRE1, active compounds read low 1.05 | locus YHR142W, strain chs7, active compounds read low 0.99 | locus YJL092W, strain hpr5, active compounds read low 0.993 | locus YJL095W, strain BCK1 (second series), active compounds read low 0.997 | locus YJL095W, strain BCK1, active compounds read low 1.01 | locus YJL115W, strain asf1, active compounds read low 0.996 | locus YJL129C, strain trk1, active compounds read low 0.987 | locus YJL154C, strain vps35, active compounds read low 1.01 | locus YJL164C, strain tpk1, active compounds read low 0.996 | locus YJL166W, strain qcr8, active compounds read low 0.996 | locus YJL187C, strain SWE1, active compounds read low 1 | locus YJR066W, strain TOR1, active compounds read low 0.989 | locus YKL160W, strain elf1, active compounds read low 0.997 | locus YKR026C, strain gcn3, active compounds read low 0.983 | locus YKR091W, strain srl3, active compounds read low 0.998 | locus YLL001W, strain dnm1, active compounds read low 0.981 | locus YLL026W, active compounds read low 0.991 | locus YLL041C, strain sdh2, active compounds read low 0.993 | locus YLR027C, strain aat2, active compounds read low 0.992 | locus YLR113W, strain HOG1, active compounds read low 1 | locus YLR221C, strain rsa3, active compounds read low 0.995 | locus YLR258W, strain gsy2, active compounds read low 0.995 | locus YLR262C, strain YPT6 (second series), active compounds read low 0.985 | locus YLR320W, strain mms22, active compounds read low 0.986 | locus YLR342W, strain FKS1, active compounds read low 0.988 | locus YLR357W, strain rsc2, active compounds read low 1.02 | locus YLR370C, strain arc18, active compounds read low 0.987 | locus YLR384C, strain iki3, active compounds read low 1 | locus YML120C, strain ndi1, active compounds read low 0.996 | locus YMR058W, strain fet3, active compounds read low 0.996 | locus YMR125W, strain sto1, active compounds read low 0.985 | locus YMR129W, active compounds read low 0.995 | locus YMR205C, strain PFK2, active compounds read low 0.991 | locus YMR231W, strain pep5, active compounds read low 0.989 | locus YNL071W, strain lat1, active compounds read low 1 | locus YNL183C, strain NPR1, active compounds read low 0.99 | locus YNL209W, strain ssb2, active compounds read low 0.995 | locus YNL248C, strain rpa49, active compounds read low 0.987 | locus YNL322C, strain KRE1 (second series), active compounds read low 0.99 | locus YNR049C, strain mso1, active compounds read low 0.992 | locus YOR001W, strain rrp6, active compounds read low 0.999 | locus YOR070C, strain gyp1, active compounds read low 0.929 | locus YOR080W, strain dia2, active compounds read low 1 | locus YOR083W, strain WHI5, active compounds read low 0.996 | locus YOR106W, strain vam3, active compounds read low 0.988 | locus YOR231W, strain MKK1, active compounds read low 1.04 | locus YOR265W, strain rbl2, active compounds read low 0.991 | locus YOR270C, strain vph1, active compounds read low 1 | locus YOR290C, strain snf2, active compounds read low 1 | locus YPL051W, strain arl3, active compounds read low 0.999 | locus YPL078C, strain atp4, active compounds read low 0.995 | locus YPL106C, strain sse1, active compounds read low 0.981 | locus YPL240C, strain hsp82, active compounds read low 0.994 | locus YPL256C, strain CLN2, active compounds read low 1.07
